A selection: hits, their analogues and other compounds. The true share with any hit is near 8.1%.
MCF10A rerep: A quantitative high throughput screen for small molecules that induce DNA re-replication in MCF 10a normal breast cells; 2.9% of 350,000 active; AID 624296, 2012; MCF 10A DNA re-replication, Hoechst nuclear intensity, 48 h; Potency, µM (series often up to 46.1 µM), for inactives: at the top dose activity, positive = re-replication, hits mostly activators; also: % of control where 0% means no effect; nearly all actives have a fitted effect of over 50% in size
SW480 rereplic: A quantitative high throughput screen for small molecules that induce DNA re-replication in SW480 colon adenocarcinoma cells. SW480 DNA re-replication, Hoechst DNA content imaging, 48 h. Potency, µM (doses to about 46.1 µM), without a hit: top-dose re-replication activation, most hits filed as activators. 1.8% of 340,000 active. AID 624297, 2012; also: % of control where 0% means no effect; nearly all actives have a fitted effect of over 55% in size
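Compounds, transferred as 23 nL by pin tool, were incubated with cells for 48 hr; DNA content per nucleus was then quantified by Hoechst staining and fluorescence plate imaging.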
ELG1 repair inh: qHTS screen for small molecules that inhibit ELG1-dependent DNA repair in human embryonic kidney (HEK293T) cells expressing luciferase-tagged ELG1; AID 504467, 2011; HEK293T ELG1-luciferase reporter, luminescence, 16 h; DNA damage induced by 5-fluorouridine; Potency, µM (titrated, usually from 46.1 µM), without a hit: at the highest dose activity change, negative = inhibition, actives largely listed as inhibitors; 2.3% of 330,000 active; also: % is scaled to controls: 0 for no effect and ±100 for the full control effect; nearly all actives have a fitted effect of over 55% in size
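Step one: seed 2,000 cells per well. Step two: pin-transfer compound or DMSO alongside 5-fluorouridine. Step three: incubate 16 hr, 37 °C, 5% CO2. Step four: add ONE-Glo, wait 30 min, read luminescence.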
KB-V1 cytotox: qHTS assay for MDR1-selective chemotherapeutics: Primary screen using the drug-selected MDR subline cells KB-V1; KB-V1 MDR cells viability, CellTiter-Glo, 72 h; Potency, µM (titrated, usually from 46.1 µM), hits mostly cytotoxic; 3.4% of 400,000 active; AID 1347076, 2019; also: % is scaled to controls: 0 for no effect and ±100 for the full control effect; nearly all actives have a fitted effect of over 60% in size
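Potencies derive from concentration-effect curves fitted to normalized luminescence (CellTiter-Glo) of KB-V1 cells treated for 72 h at 37 degrees C in phenol-red-free DMEM containing 10% FBS.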
KB-3-1 tox: qHTS assay for MDR1-selective chemotherapeutics: Primary screen using the parental adenocarcinoma cell KB-3-1. KB-3-1 viability, CellTiter-Glo ATP luminescence, 72 h. Potency, µM (top dose mostly 46.1 µM), usual class: cytotoxic. 1.4% of 400,000 active. AID 1347075, 2019; also: % is scaled to controls: 0 for no effect and ±100 for the full control effect; nearly all actives have a fitted effect of over 60% in size
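Multi-concentration cytotoxicity screen in KB-3-1 cells grown in DMEM lacking phenol red with 10% FBS. After 72 h at 37 °C with compound, ATP-dependent luminescence was recorded.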
The depositor's hits bear a star; i = inactive; ? = inconclusive; . = no result shown; [ ] = another dose, or the depositor's remark. Calls follow the shape of the dose curve; as a rule, active = well fitted curve in the direction sought with a large enough effect; inconclusive = small, poorly fitted or top-dose-only effect, or another doubt; inactive = no such curve, though single readings can be large; an effect the other way counts as inactive or inconclusive. Potency is read from the fitted curve at half-maximal effect.

SMILES	MCF10A rerep	SW480 rereplic	ELG1 repair inh	KB-V1 cytotox	KB-3-1 tox
COc1ccc(-c2cnc3c(NC=O)cc(-c4cc(OC)c(OC)c(OC)c4)cn23)cc1OC	.	.	.	23µM*	?
CCOC(=O)C1CCCN(C(=O)CN2C(=O)/C(=C/c3ccc(OC)cc3)Oc3ccccc32)C1 (centres undefined)	?	5%	23µM*	16µM*	i
CCc1ccccc1NC(=O)CNC(=O)c1ccc(OCc2cn3ccccc3n2)cc1	4%	-4%	?	i	i
Cc1[nH]c2ccccc2c1C(=O)CSc1nc2cc(S(=O)(=O)N3CCCCC3)ccc2o1	18%	10%	15µM*	i	?
CSc1ccc(Cl)c(C(=O)Nc2cc(S(=O)(=O)N3CCOCC3)ccc2N2CCOCC2)c1	-2%	15%	18µM*	i	i
CCNS(=O)(=O)c1ccc(CCC(=O)NC2CCCC2)cc1	10%	5%	0%	i	i
CCOc1ccc(NC(=O)C[n+]2ccc(N(C)C)cc2)cc1	-8%	-1%	-18%	i	10µM*
O=C(Nc1ccc(-c2csc(Nc3ccccc3)n2)cc1)c1cc([N+](=O)[O-])cc(C(F)(F)F)c1	29%	14%	9.2µM*	?	15µM*
COC(=O)c1ccccc1NC(=O)C1CCCN(c2ncnc3onc(C)c23)C1 (centres undefined)	.	.	.	i	i
CS(=O)(=O)N(CC(=O)N1CCN(c2cccc(Cl)c2)CC1)C1CCCCC1	2%	-1%	-7%	?	i
CC(=O)OCC(=O)C12OC(C)(C)OC1CC1C3CC=C4CC(O)CCC4(C)C3CCC12C (centres undefined)	?	4%	.	i	i
O=C(Nc1cccc2nsnc12)c1cccnc1Cl	2%	-3%	1%	?	i
Cc1ccc(/C=N/NC(=O)CSc2nc3ccccc3c(=O)n2-c2ccccc2)s1	-65%	-6%	?	i	i
O=C(N/C(=C/c1ccc(F)cc1)C(=O)N1CCOCC1)c1ccco1	.	.	.	i	i
COc1ccc(CC(=O)N/N=C(\C)CC(=O)Nc2cccc(F)c2)cc1	9%	-2%	3%	i	?
CCOC(=O)c1c(C)[nH]c(C(=O)CN(C)CC(=O)Nc2ccccc2Cl)c1C	?	-3%	?	i	i
COc1c(Cl)cc(Cl)cc1C(=O)Nc1ccc(CN2CCCCC2)cc1	12µM*	-1%	13%	i	i
Cc1cc(C)c(C#N)c(SCC(=O)CC(=O)OC(C)C)n1	0%	-4%	-8%	i	i
Cc1nnc(SCC(=O)Nc2sccc2C(N)=O)n1Cc1ccccc1	2%	11%	-1%	i	i
COc1cc(C(=O)Oc2cc(N)n(S(=O)(=O)c3ccccc3)n2)cc(OC)c1OC	?	-8%	?	?	i
Cc1ccc(N2CC(C(=O)Nc3nccs3)CC2=O)cc1Cl (centres undefined)	8%	18%	?	7.3µM*	?
O=C1COc2ccc(C(=O)COC(=O)/C=C/c3ccco3)cc2N1	8%	2%	-1%	i	i
O=C(Nc1cccc([N+](=O)[O-])c1)c1cnccn1	0%	-2%	2%	?	i
Cc1cccc(C)c1N1CCN(C(=O)Nc2ccc3c(c2)OCCO3)CC1	7%	9%	?	4.6µM*	i
COc1ccc(/C=C/C(=O)c2ccccc2)cc1COc1ccccc1F	?	15µM*	-24%	?	i
SMILES	MCF10A rerep	SW480 rereplic	ELG1 repair inh	KB-V1 cytotox	KB-3-1 tox
CCCCOc1ccc(S(=O)(=O)Nc2ccc(NC(C)=O)cc2)cc1	19%	-3%	-23%	21µM*	?
CCCCCCSc1ccc([C@H]2N[C@@](Cc3ccccc3)(C(=O)OC)[C@H]3C(=O)N(C)C(=O)[C@@H]23)cc1	5%	-9%[9.22 µM]	4%	16µM*	?
COc1ccc(/C=C2\SC(=O)N(CCNC(=O)CN3C(=O)NC4(CCCC4)C3=O)C2=O)cc1	11%	20%	?	i	i
Cc1nc(SCC(=O)N2CCCc3ccccc32)c2oc3ccccc3c2n1	?	16µM*	11%	21µM*	i
OC(COCC(F)(F)C(F)(F)C(F)(F)C(F)F)Cn1c2ccc(Cl)cc2c2cc(Cl)ccc21 (centres undefined)	18%	?	-28%	18µM*	?
CCOc1ccc(NC(=O)CSc2nnc(-c3ccccc3Cl)n2Cc2ccco2)cc1	2%	3%	?	21µM*	?
Cc1cccc(NC(=O)c2ccc3c(=O)n4c(nc3c2)CCCCC4)n1	10%	-4%	?	?	i
NC(=O)NNC1=Nc2cccc3cccc1c23	-1%	-2%	-11%	i	i
Cc1cc(Nc2ccc3c(c2)OCCO3)c2cccc(C)c2n1	19%	-8%	-4%	23µM*	?
O=C(NNC(=O)c1ccccc1OCc1ccccc1)c1ccccc1O	0%	?	?	i	?
O=C(O)COc1ccccc1/C=C1\SC(=O)N(Cc2ccc(F)cc2)C1=O	4.6µM*	-8%	1%	i	i
CCCn1c(=O)c(C(=O)Nc2ccccc2C)c(O)c2ccccc21	?	0%	25%	21µM*	i
O=C1NC(=Nc2cccnc2)S/C1=C\c1cccc(F)c1	?	-2%	-5%	i	i
CCCCN(CC)S(=O)(=O)c1ccc(C(=O)Nc2nnc(-c3cccs3)o2)cc1	?	?	?	?	8.2µM*
CCCn1cnc2c(sc3nc4c(cc32)CSC(C)(C)C4)c1=O	-7%	1%	?	i	i
Cc1ccc(Cn2c(=N)c(C(=O)NCC3CCCO3)cc3c(=O)n4ccccc4nc32)cc1 (centres undefined)	3.3µM*	18µM*	-5%	i	i
COc1ccc(CCN=C(N)NS(=O)(=O)c2ccc(F)cc2)cc1	6%	3%	18µM*	?	i
Cc1ccc([C@H]2C(C#N)=C(N)Oc3cc(C)oc(=O)c32)o1	?	?	12%	i	i
O=C(Nc1cnccn1)Nc1cccc(Cl)c1Cl	?	4%	-11%	12µM*	?
COC(=O)c1sc2nc3c(c(-c4cccs4)c2c1N)CCCC3	9.2µM*	18µM*	-11%	?	i
S=C(NCCN1CCOCC1)Nc1ccc(Cl)c(Cl)c1	5%	1%	-4%	i	i
CN1C(=S)SC(C)(C)C1/[N+]([O-])=C/c1cccnc1 (centres undefined)	2%	-4%	26%	i	i
CCN(CC)S(=O)(=O)c1cccc(-c2nnc(SCc3ncc(-c4ccccc4)o3)n2C)c1	1%	-2%	21µM*	i	i
CCOc1cccc(C(=O)Nc2ccc(N(CC)CC)cc2)c1	18µM*	18µM*	-7%	i	?
